# A selection: hits, their analogues and other compounds. The true share with any hit is near 13%.
# MARV entry inh: qHTS for inhibitors of binding or entry into cells for Marburg Virus. actives 1.8% (n = 300,000). Potency, µM (doses to about 37.8 µM), for the others: at the top dose activity change, negative = inhibition, usual class: inhibitors. AID 540276, 2011. Marburg virus pseudotyped entry inhibition, cell reporter; calls by dose curve; tested in HEK293 cells; further: potency means the concentration at half of the fitted maximal effect; on the % scale 0 is the no-effect control and ±100 the full control effect
# CHX counter: Cycloheximide Counterscreen for Small Molecule Inhibitors of Shiga Toxin; cell reporter, cycloheximide protein synthesis inhibition counterscreen; max response, %; actives 12% (n = 300,000); AID 2314, 2010; in the data active means max response mostly above about 13%, no sharp cut-off; inactive means mostly below about 14%; further: read at 38.3 µM for the half of the compounds with a filed dose; 0% is about no effect
# LASV entry inh: qHTS for Inhibitors of binding or entry into cells for Lassa Virus. Lassa virus pseudotype entry inhibition, cell reporter. Potency, µM (highest dose often 37.9 µM), for the others: top-dose activity change, negative = inhibition, actives largely listed as inhibitors. actives 1.2% (n = 300,000); calls by dose curve; tested in HEK293 cells; further: potency means the concentration at half of the fitted maximal effect; on the % scale 0 is the no-effect control and ±100 the full control effect; nearly all actives have a fitted effect of over 50% in size
# FMDV antiviral: High Throughput Screening for Foot and Mouth Disease Virus Antivirals. FMDV antiviral cell-based qHTS. Potency, µM (doses to about 57.9 µM), for the others: at the highest dose activity change, negative = inhibition, hits mostly inhibitors. actives 1.2% (n = 410,000). AID 1159524, 2015; calls by dose curve; tested in HEK293T cells; further: read-out not given here; potency means the concentration at half of the fitted maximal effect; on the % scale 0 is the no-effect control and ±100 the full control effect; nearly all actives have a fitted effect of over 45% in size
# HCV inh: qHTS Assay for Inhibitors of Hepatitis C Virus (HCV) | actives 3.4% (n = 340,000) | Potency, µM (series often up to 41.8 µM), without a hit: at the top dose activity change, negative = inhibition, most hits filed as inhibitors | Huh7.5.1 HCVcc-Cre infection, luciferase reporter, 44 h | AID 651820, 2012; active means well fitted inhibition curve with a large enough effect; inconclusive means small, poorly fitted or top-dose-only effect, or another doubt; inactive means no such curve, though single readings can be large or run the other way; further: potency means the concentration at half of the fitted maximal effect; on the % scale 0 is the no-effect control and ±100 the full control effect
#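 HCVcc-Cre virus at an moi near 0.5 was added right after compound to cells cultured 4 h from seeding (1,000 cells/well). Luciferase activity was determined 44 h later, 15 min after substrate addition at RT.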
# Shiga toxin inh: A qHTS for Small Molecule Inhibitors of Shiga Toxin; Vero cells, Shiga toxin protein synthesis inhibition reporter; inhibition, % at 38.7 µM; actives 9.2% (n = 290,000); in the data active means inhibition mostly above about 28%, no sharp cut-off; inactive means mostly below about 43%; further: 0% is about no effect
# The depositor's hits bear a star; u = inconclusive; x = no result shown; [ ] = remark or other dose.
SMILES,MARV entry inh,CHX counter,LASV entry inh,FMDV antiviral,HCV inh,Shiga toxin inh
Cc1ccc(CNC(=O)CCSCc2cccc(F)c2)cc1,x,-2,x,-7%,-6%,4
Cc1cc2cc(CCNC(=O)C(C)C)c(=O)[nH]c2cc1C,7%,x,u,x,15%,x
O=C(CSCCc1ccccn1)Nc1cccnc1Cl,-2%,-3,-27%[14.3 µM],-2%,8%,-1
COc1ccc(C(=O)CC(=O)Nc2ccc([N+](=O)[O-])cc2)cc1,x,0,x,-12%,11µM*,1
Cc1cc(C)c(S(=O)(=O)N2CCOC2CNC(=O)C(=O)NCCc2ccc(S(N)(=O)=O)cc2)c(C)c1 (centres undefined),x,0,x,u,-17%,-5
NNc1nc2c(-c3ccc(F)cc3)nnn2c2ccccc12,13%[46.1 µM],51*,-24%,28%,u,130*
O=C(NCCc1ccccc1)C1CCCN(C(=O)Nc2ccc(F)cc2)C1 (centres undefined),u,-6,u,-12%,u,24
N#C/C(=C\c1ccc(Sc2nc3ccccc3[nH]2)o1)c1ccccc1,u,1,u,u,10µM*,-5
CC(C)(C)c1cc(CCC(=O)NCc2ccncc2)cc(C(C)(C)C)c1O,-2%,19*,4%,9%,u,24
COc1ccc2c(CC(=O)N[C@@H](Cc3ccccc3)C(=O)O)cc(=O)oc2c1C,x,-6,x,-8%,16%,-1
O=C(CSc1nnc(Cn2c(=O)sc3ccccc32)n1-c1ccccc1)N1CCCCCC1,x,-3,x,-6%,1%,2
Cc1ccc(NC(=O)COc2ccccc2[N+](=O)[O-])nc1,u,14,u,-23%,-24%,56*
Cc1ccc(Sc2ccc(NC(=O)CCl)cc2)cc1C,u,11*,u,28µM*,u,18*
CC1=NN(C(N)=S)C(=O)C1N=Nc1ccccc1O (centres undefined),x,15*,x,23%,15%,16
CCCOc1cccc(C(=O)Nc2ccc3c(c2)OCCO3)c1,x,24*,x,-4%,u,71*
Cc1nc(C)c(C(=O)Nc2cccc(F)c2)s1,8%[46.1 µM],19*,0%[46.1 µM],9%,-9%,35*
CN(CC(=O)NCC1CCCCC1)S(=O)(=O)c1ccc(F)cc1,-6%[46.1 µM],-1,0%[46.1 µM],-4%,-2%,0
CC1(C)Cc2c(sc(NC(=O)c3ccco3)c2C#N)CO1,7%,28*,10%,25%,-11%,22
OC(COc1ccc2cc(Br)ccc2c1)CN1CCCC1 (centres undefined),8.2µM*,46*,0%,-7%,4.5µM*,77*
COc1ccc(C(=O)/C=C/c2ccc3c(c2)OCCO3)cc1,-13%,31*,-15%,24%,-6%,92*
Cc1ccc2nc(N(CCN(C)C)C(=O)c3ccc4ccccc4c3)sc2c1,11%[46.1 µM],24,4%[46.1 µM],5%,0%,17
Cc1cc2nccc(-c3ccc(F)cc3)n2n1,x,-4,x,-6%,6%,-7
Cc1ccc(C)n1-c1ccc(C(=O)Nc2ccccc2)cc1,-20%,34*,-19%,4%,9%,98*
COc1cc(C(=O)N2Cc3ccccc3-n3nncc3C2)cc(OC)c1OC,x,x,x,-1%,x,x
CS(=O)(=O)Nc1ccc(C2=NN(S(C)(=O)=O)C(c3ccccc3)C2)cc1 (centres undefined),1%,20,7%,58%,12%,42*
SMILES,MARV entry inh,CHX counter,LASV entry inh,FMDV antiviral,HCV inh,Shiga toxin inh
Cn1c(-c2ccc3c(c2)OCO3)cc(=O)c2ccccc21,x,-3,x,0%,13%,-7
Cc1ccc(CNc2nc(CN3CCNC(=O)C3)nc3ccccc23)o1,x,x,x,21%,x,x
Cc1cnc(SCc2ccccn2)nc1C1CCCN(C(=O)c2coc3c2C(=O)CCC3)C1 (centres undefined),x,x,x,-7%,x,x
CC1C(=O)N(Cc2ccc([N+](=O)[O-])cc2)c2ccccc2N1C(=O)c1c(F)cccc1F (centres undefined),u,-3,u,35µM*,u,-7
COc1ccc(CNCC(O)(c2ccccc2)c2ccc(F)cc2)cc1OC (centres undefined),2.8µM*,7,u,u,10µM*,-4
N#C/C(=C/c1ccc(N2CCCCCC2)o1)c1ccc(F)cc1,10µM*,x,u,-17%,u,x
Clc1ccc(-c2nnc(-c3cccc4ccccc34)o2)cc1Cl,-1%[46.1 µM],1,14%,39%,15%,10
CCOc1ccc(/C(O)=C2/C(=O)C(=O)N(CCCn3ccnc3)C2c2cccs2)cc1Cl (centres undefined),5%,47*,28%,4%,2%,63*
O=C(Cc1cccs1)NCc1cccc(Cl)c1,x,41*,x,53%,-3%,89*
Cc1ncccc1C(=O)N1CCCC(CNC(=O)c2ccc(-c3ccccc3)cc2)C1 (centres undefined),x,18,x,-24%,u,7
CCC(=O)c1cc2c(cc1NC(=O)C(C)C)OCCO2,0%,18,12%,-10%,6.3µM*,-13
CCN(CC)c1ccc(NC(=O)c2ccco2)cc1,u,23*,u,-23%,5%,66*
CCN(CC)CCNC(=O)C1CCC(=O)N(c2ccc(OC)cc2)C1c1ccc(F)cc1 (centres undefined),21%,-4,8%,-2%,23%,-3
Cn1c(=O)c(C(=O)COc2ccc(C#N)cc2)c(N)n(Cc2ccccc2)c1=O,-19%[46.1 µM],1,-7%[46.1 µM],-4%,u,-8
COc1ccc(S(=O)(=O)N(CC(=O)N2CCN(C)CC2)C2CCCCC2)cc1OC,-9%,-4,5%,-10%,u,-23
CN1/C(=C\C(=O)c2cccc([N+](=O)[O-])c2)Sc2ccccc21,30%[46.1 µM],38*,21%,30%,10%,97*
CCCN1CCC(=O)N([C@H](CO)CC(C)C)CC1,x,-3,x,-10%,42%,6
O=C(OCc1ccc(Cl)c(Cl)c1)c1cccnc1Cl,9%[46.1 µM],23*,7%,-3%,2%,25
CC(=O)Nc1ccc(C(=O)OCC(=O)N(C)C2CCCCC2)cc1,-20%[46.1 µM],13,19%,6%,23%,28
Cc1ccc(C2=NN3C(C(=O)c4ccccc4)Oc4ccccc4C3C2)cc1 (centres undefined),-2%,34*,-10%,74%,-26%,86*
COc1ccc(NC(=O)CCC(=O)c2cccs2)cc1S(=O)(=O)Nc1ccc(Cl)cc1,-42%,8,6%,9%,-21%,2
Cc1ccc(Cl)cc1Nc1nc(-c2sc(NC(=O)c3cccc(Cl)c3)nc2C)cs1,x,11,x,x,x,-3
Nc1ccc(Br)c[n+]1Cc1cccc2cccnc12,10µM*,-4,-17%[46.1 µM],-17%,-4%,-12

# From PubChem BioAssay
